In PubChem BioAssay (EPA / NIEHS):
The source made the active and inactive calls. Rule for the calls: active = hit-call score of the fitted dose curve at least 0.9, where 1 is the maximum; inactive = score below 0.9.

Legend:
[1] = ATG_CRE_CIS: Attagene CIS-FACTORIAL HepG2 Assay for human cAMP Responsive Element (CRE) binding protein 3 (AID 2282926); conditions: HepG2 CRE cis-reporter, Attagene multiplexed mRNA; actives raise or lower the signal
Summary of the method: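 Capillary electrophoresis of 6-FAM-labelled, HpaI-digested PCR products quantified reporter transcripts. These came from HepG2 transiently transfected with cis-element reporters and exposed to test chemicals for 24 hours, with DMSO defining baseline activity.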

[2] = target: CCAAT/enhancer-binding protein beta (Homo sapiens) (UniProt P17676); test: ATG_C_EBP_CIS: Attagene CIS-FACTORIAL HepG2 Assay for human CCAAT/Enhancer Binding Protein (C/EBP) beta (AID 2282927); conditions: HepG2 Attagene cis-factorial transcription factor reporter; actives raise or lower the signal
Chain of CCAAT/enhancer-binding protein beta (Homo sapiens) (P17676 whole entry, looked up): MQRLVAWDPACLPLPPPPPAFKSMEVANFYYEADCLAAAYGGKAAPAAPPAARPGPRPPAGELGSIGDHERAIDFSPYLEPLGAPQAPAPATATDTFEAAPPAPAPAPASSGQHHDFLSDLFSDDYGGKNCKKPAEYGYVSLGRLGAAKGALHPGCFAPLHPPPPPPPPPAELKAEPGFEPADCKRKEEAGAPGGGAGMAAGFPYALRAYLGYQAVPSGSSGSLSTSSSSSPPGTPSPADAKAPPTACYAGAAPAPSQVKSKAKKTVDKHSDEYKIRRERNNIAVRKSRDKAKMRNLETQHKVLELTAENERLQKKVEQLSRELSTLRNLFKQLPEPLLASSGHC
Summary of the method: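 Endogenous transcription factor activity in human liver HepG2 cells is inferred from induction of a CEBPB-linked reporter mRNA. Exposure lasts 24 h; activity is fitted in both directions relative to DMSO.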

[3] = ATG_CMV_CIS: Attagene CIS-FACTORIAL HepG2 Assay for human CMV (Internal Marker) (AID 2282928); conditions: HepG2 CMV promoter reporter, transcription factor profiling; actives raise or lower the signal;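 note: endpoint acts as a background internal control marker rather than a target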
Summary of the method: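 Reporter transcripts from transfected HepG2 cells are isolated after 24 h of chemical dosing, reverse-transcribed and amplified. Fragments labeled with 6-FAM are cut with HpaI and quantified by capillary electrophoresis; DMSO defines baseline.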

[4] = ATG_DR4_LXR_CIS: Attagene CIS-FACTORIAL HepG2 Assay for human Liver X Receptor (LXR), DR4 submotif (AID 2282929); conditions: HepG2 Attagene DR4 cis-reporter, mRNA transcription; actives raise or lower the signal
Summary of the method: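 Fluorescence intensity of labelled reporter cDNA fragments, separated by capillary electrophoresis, gives the signal. HepG2 cells bearing cis-regulated reporter constructs were treated 24 h; activity fitted bidirectionally relative to DMSO negative control.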

[5] = target: Aryl hydrocarbon receptor (Homo sapiens) (UniProt P35869); test: ATG_Ahr_CIS: Attagene CIS-FACTORIAL HepG2 Assay for human Aryl Hydrocarbon Receptor (Ahr) (AID 2282930); conditions: HepG2 AhR cis-factorial reporter transcription; actives raise or lower the signal
Chain of Aryl hydrocarbon receptor (Homo sapiens) (P35869 whole entry, looked up): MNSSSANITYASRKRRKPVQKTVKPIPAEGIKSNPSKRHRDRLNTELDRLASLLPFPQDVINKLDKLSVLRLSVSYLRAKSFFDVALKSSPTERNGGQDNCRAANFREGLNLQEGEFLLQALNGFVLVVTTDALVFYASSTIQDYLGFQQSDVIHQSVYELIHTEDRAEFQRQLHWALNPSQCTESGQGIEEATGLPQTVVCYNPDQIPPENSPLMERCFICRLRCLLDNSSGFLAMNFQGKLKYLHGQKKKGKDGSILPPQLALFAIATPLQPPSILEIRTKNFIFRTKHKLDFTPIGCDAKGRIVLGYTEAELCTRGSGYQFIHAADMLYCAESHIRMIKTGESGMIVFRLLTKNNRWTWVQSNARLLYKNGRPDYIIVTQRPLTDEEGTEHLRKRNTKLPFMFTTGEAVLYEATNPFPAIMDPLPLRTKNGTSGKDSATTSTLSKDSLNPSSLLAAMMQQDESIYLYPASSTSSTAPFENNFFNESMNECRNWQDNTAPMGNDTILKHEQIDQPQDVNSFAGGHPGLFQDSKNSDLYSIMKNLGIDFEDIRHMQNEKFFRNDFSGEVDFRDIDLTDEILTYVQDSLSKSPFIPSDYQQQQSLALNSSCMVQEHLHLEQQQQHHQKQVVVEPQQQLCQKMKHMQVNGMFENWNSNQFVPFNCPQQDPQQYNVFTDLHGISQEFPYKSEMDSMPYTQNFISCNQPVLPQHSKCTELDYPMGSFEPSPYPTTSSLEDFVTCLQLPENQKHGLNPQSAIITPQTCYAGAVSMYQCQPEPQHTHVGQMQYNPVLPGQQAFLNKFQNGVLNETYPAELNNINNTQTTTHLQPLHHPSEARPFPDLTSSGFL
Summary of the method: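 Transient MRTU transfection of HepG2 → 24 h compound exposure → total RNA, oligo(dT) RT → PCR, 6-FAM extension, HpaI cut → CE fluorescence. DMSO = baseline; bidirectional curve fit.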

[6] = ATG_AP_1_CIS: Attagene CIS-FACTORIAL HepG2 Assay for human Activator Protein 1 (AP-1) (AID 2282931); conditions: HepG2 Attagene cis-factorial AP-1 reporter mRNA; actives raise or lower the signal
Summary of the method: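 Multiplexed HepG2 reporter assay, 24 h dosing. mRNA induction detected by RT-PCR plus capillary electrophoresis. Activity fitted in both directions against DMSO.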

[7] = ATG_AP_2_CIS: Attagene CIS-FACTORIAL HepG2 Assay for human Activator Protein 2 (AP-2) (AID 2282932); conditions: HepG2 AP-2 cis-reporter, Attagene transcription factor profiling; actives raise or lower the signal
Summary of the method: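 Transiently transfected HepG2 cells are exposed to chemical for 24 h. Reporter transcripts are then measured as fluorescence following RT-PCR and capillary separation, and gain- or loss-of-signal is fitted relative to DMSO.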

[8] = ATG_BRE_CIS: Attagene CIS-FACTORIAL HepG2 Assay for human Bone Morphogenetic Protein (BMP) Response Element (BRE) (AID 2282933); conditions: HepG2 BMP response element reporter, Attagene transcription factor profiling; actives raise or lower the signal
Summary of the method: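 HepG2 cells transiently transfected with CIS reporter units (endogenous TF activity, BMP response element), dosed 24 h. Reporter mRNA quantified by RT-PCR, fluorescent labelling and capillary electrophoresis; bidirectional fit vs DMSO baseline.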

[9] = target: Transcription factor E2F1 (Homo sapiens) (UniProt Q01094); test: ATG_E2F_CIS: Attagene CIS-FACTORIAL HepG2 Assay for human E2F Transcription Factor 1 (AID 2282935); conditions: HepG2 Attagene cis-reporter, E2F reporter RNA transcripts; actives raise or lower the signal
Chain of Transcription factor E2F1 (Homo sapiens) (Q01094 whole entry, looked up): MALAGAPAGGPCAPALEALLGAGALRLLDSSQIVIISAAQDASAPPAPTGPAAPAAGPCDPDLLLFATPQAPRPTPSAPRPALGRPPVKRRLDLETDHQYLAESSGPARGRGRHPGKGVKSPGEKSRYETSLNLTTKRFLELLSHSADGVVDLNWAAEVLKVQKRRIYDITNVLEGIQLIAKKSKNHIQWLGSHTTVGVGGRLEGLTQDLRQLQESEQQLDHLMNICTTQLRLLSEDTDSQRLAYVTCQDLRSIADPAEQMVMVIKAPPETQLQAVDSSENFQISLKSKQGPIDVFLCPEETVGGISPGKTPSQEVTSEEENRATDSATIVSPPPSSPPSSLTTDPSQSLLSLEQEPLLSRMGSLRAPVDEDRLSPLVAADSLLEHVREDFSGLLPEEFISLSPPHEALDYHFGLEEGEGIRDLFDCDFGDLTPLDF
Summary of the method: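 Fluorescent RT-PCR products, digested with HpaI for 2 h at 37 C, are separated by capillary electrophoresis. Source RNA comes from transfected HepG2 cultures treated for 24 h.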

[10] = ATG_E_Box_CIS: Attagene CIS-FACTORIAL HepG2 Assay for human Enhancer Box (E-box) (AID 2282936); conditions: HepG2 E-box cis-reporter transcription, actives raise or lower the signal
Summary of the method: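 Fluorescent reporter fragments separated by capillary electrophoresis gave the signal; mRNA came from HepG2 cells transfected with cis-element reporters and treated 24 h. Curves fitted bidirectionally relative to DMSO controls.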

[11] = ATG_M_61_CIS: Attagene CIS-FACTORIAL HepG2 Assay for M61 Transcription Factor (Internal Marker) (AID 2282937); conditions: HepG2 Attagene CIS-FACTORIAL M61 internal marker reporter; actives raise or lower the signal
Summary of the method: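 Endogenous transcription factor activity in HepG2 is read through transiently transfected cis-element reporter units. After 24 h dosing, RNA undergoes reverse transcription, PCR and primer extension with 6-FAM before capillary electrophoresis; DMSO-referenced bidirectional fit.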

[12] = ATG_EGR_CIS: Attagene CIS-FACTORIAL HepG2 Assay for human Early Growth Response 1 (EGR1) (AID 2282938); conditions: HepG2 Attagene CIS-FACTORIAL EGR reporter mRNA; actives raise or lower the signal
Summary of the method: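 Activity is taken as induction or loss of reporter mRNA versus DMSO, fitted bidirectionally. Transcripts from cis-regulated reporter units in transiently transfected HepG2 were measured after 24 h by RT-PCR with capillary electrophoresis.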

[13] = target: Retinoic acid receptor alpha (Homo sapiens) (UniProt P10276); test: ATG_DR5_RAR_CIS: Attagene CIS-FACTORIAL HepG2 Assay for human Retinoic Acid Receptor Alpha (RARE), DR5 submotif (AID 2282934); conditions: HepG2 Attagene cis-factorial RARE DR5 reporter, mRNA; actives raise or lower the signal;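 for AC50: reporter responds to endogenous RAR alpha beta and gamma in HepG2 not RARA alone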
Chain of Retinoic acid receptor alpha (Homo sapiens) (P10276 whole entry, looked up): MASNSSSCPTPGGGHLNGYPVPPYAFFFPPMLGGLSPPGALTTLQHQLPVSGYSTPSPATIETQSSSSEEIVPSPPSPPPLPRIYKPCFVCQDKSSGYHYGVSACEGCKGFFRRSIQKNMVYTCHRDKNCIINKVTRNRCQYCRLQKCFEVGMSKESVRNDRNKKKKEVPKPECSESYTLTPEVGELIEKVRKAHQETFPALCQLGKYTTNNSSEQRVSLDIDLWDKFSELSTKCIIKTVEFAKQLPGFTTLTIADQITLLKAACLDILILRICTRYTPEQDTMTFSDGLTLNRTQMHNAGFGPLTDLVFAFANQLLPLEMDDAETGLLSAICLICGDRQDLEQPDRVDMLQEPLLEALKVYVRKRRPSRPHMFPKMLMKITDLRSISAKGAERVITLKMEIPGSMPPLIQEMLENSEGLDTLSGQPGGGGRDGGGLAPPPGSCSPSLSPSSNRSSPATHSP
Summary of the method: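 Transient MRTU transfection of HepG2; 24 h compound treatment; TriZol RNA, oligo(dT) RT, PCR, FAM labelling, capillary electrophoresis. Bidirectional fit vs DMSO. Endogenous TF activity at DR5 RARE.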

Measured: AC50

O=C(O)CC(O)(CC(=O)O)C(=O)O
not listed: [13]
inactive: all other assays above

CC(C)N(C(=O)CCl)c1ccccc1
active: [4] 8.6 µM | [6] 11.6 µM | [7] 50.4 µM | [13] 59.1 µM | [9] 48.1 µM | [10] 18 µM
inactive: [1] | [2] | [3] | [5] | [8] | [12]

CCCCN(CCCC)C(=S)S
active: [3] 162 µM | [4] 100 µM | [6] 171 µM | [8] 146 µM | [10] 130 µM | [12] 110 µM
not listed: [13]
inactive: all other assays above

C=CC(=O)OCC(COC(=O)C=C)(COC(=O)C=C)COC(=O)C=C
active: [3] 8.92 µM | [4] 3.12 µM | [6] 33.4 µM | [7] 33.4 µM | [10] 7.14 µM | [12] 8.31 µM
not listed: [13]
inactive: all other assays above

Cc1cccc(C)c1NC(=O)CN1CCCC1=O
not listed: [10]
inactive: all other assays above

CC(=Cc1ccccc1)[N+](=O)[O-]
active: [3] 19.3 µM | [4] 5.88 µM | [6] 19.9 µM | [7] 16.6 µM | [9] 13.5 µM | [10] 17 µM
not listed: [11]
inactive: all other assays above

O=C(CCl)Nc1ccccc1
active: [1] 13.2 µM | [4] 76 µM | [7] 44 µM | [8] 5.35 µM | [9] 147 µM | [12] 44.4 µM
not listed: [10]
inactive: all other assays above

Cc1cc(-c2cc(C)c(N)c(C)c2)cc(C)c1N
active: [3] 37.8 µM | [5] 0.776 µM
not listed: [13]
inactive: all other assays above

CC1(C)COP(Oc2ccccc2)OC1
not listed: [10]
inactive: all other assays above

Nc1ccc(-c2ccccc2)cc1
not listed: [10] | [12]
inactive: all other assays above

O=[N+]([O-])c1ccc(Cl)c([N+](=O)[O-])c1
active: [4] 5.36 µM | [7] 6.06 µM | [10] 6.14 µM | [12] 6.18 µM
not listed: [11]
inactive: all other assays above

CCNc1nc(NCC)nc(SC)n1
not listed: [11]
inactive: all other assays above

C=CC(F)(C(F)(F)F)C(F)(F)C(F)(F)F (stereo not given)
not listed: [13]
inactive: all other assays above
